Drawing on PubChem BioAssay (EPA / NIEHS), this text covers AC50 and outcome for 15 compounds.

A short description of assay [1]: CCTE_Simmons_CellTiterGLO_HEK293T: Viability Assessment in CCTE's Assays for Thyroperoxidase (TPO) Inhibition, Simmons Lab (AID 2283665).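 As to AC50: cells exposed to compound for 24 h before readout; actives reduce ATP signal below DMSO vehicle meaning cytotoxicity.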 Summed up: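 Cells were seeded overnight, then exposed to an eight-point series up to 87.5 uM final for 24 hours. CellTiter-Glo reagent was added and luminescence read after 20 min, giving ATP-based viability versus DMSO.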
(In general: Cellular ATP, detected with luciferase, serves as a proxy for viable cell number.)

A short description of assay [2]: Tanguay_ZF_120hpf_TR_legacy: (Legacy) Oregon State University Tanguay Lab 120 Hour Post-fertilization zebrafish Assay for Touch Response (AID 2283667). Summed up:
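Binary touch-response call at 120 hpf, analysed as gain of signal versus DMSO baseline. Wild-type 5D larvae, static exposure at 28C, 0.64% DMSO final; 5uM trimethyltin chloride as positive control.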

The nature of assay [3]: STM_H9_OrnithineISnorm_perc: Stemina devTOX quickPredict H9 human embryonic stem cell (hESC)-based Assay for Ornithine (ORN) Metabolite Biomarker, Normalized (AID 2283712; active = hit-call score of the fitted dose curve at least 0.9, where 1 is the maximum; inactive = score below 0.9;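 also: ornithine released into spent medium during last day measured by mass spectrometry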). In a few lines:
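Ornithine secreted by H9 hESCs after 72h compound treatment (daily media/compound renewal) was quantified in final-day media by UPLC-HRMS. Values are isotope-standard-normalized, expressed relative to 0.1% DMSO, fitted in positive direction.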

The nature of assay [4]: STM_H9_CystineISnorm_perc: Stemina devTOX quickPredict H9 human embryonic stem cell (hESC)-based Assay for Cystine (CYSS) Metabolite Biomarker, Normalized (AID 2283713; active = hit-call score of the fitted dose curve at least 0.9, where 1 is the maximum; inactive = score below 0.9). In a few lines: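 Cells are held undifferentiated and treated for 72h, receiving fresh medium with compound every 24h. Cystine secreted during the final day is quantified by UPLC-HRMS against a labeled spike-in, then expressed relative to the DMSO vehicle median.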

Assay [5] is described as follows: Tanguay_ZF_120hpf_ActivityScore_legacy: (Legacy) Oregon State University Tanguay Lab 120 Hour Post-fertilization zebrafish Assay Score for Activity (AID 2283742).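 As to AC50: dechorionated Tropical 5D wild-type zebrafish embryos held singly per well.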 Summed up: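 Dechorionated 5D embryos, one per well, static exposure 6–120 hpf, 28C, sealed and dark; final DMSO 0.64% (vol/vol). Brightfield binary scoring of mortality plus 18 endpoints; gain-of-signal fit versus DMSO baseline.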

Assay [6] can be described thus: CEETOX_H295R_MTT_cell_viability: Viability Assessment in the CeeTox HT-H295R MTT Assay (AID 2283718; active = hit-call score of the fitted dose curve at least 0.9, where 1 is the maximum; inactive = score below 0.9). In a few lines: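 Human H295R adrenal cells, prestimulated 48 h with 10 uM forskolin, were exposed 48 h to chemicals in 0.1% DMSO. Viability was measured in the same wells by MTT (0.5 mg/ml, 4 h, 37 C), absorbance 570/650 nm, as percent of controls.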
The nature of assay [7]: STM_H9_OrnCyssISnorm_ratio: Stemina devTOX quickPredict H9 human embryonic stem cell (hESC)-based Assay for Ornithine (ORN):Cystine (CYSS) Ratio (AID 2283714). Summed up:
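UPLC-HRMS of spent media: ORN/CYSS ratio of internal-standard-normalized percentages, DMSO (0.1%) baseline. Pluripotent H9 hESCs, 72h exposure, daily re-dosing with fresh media; last 24h media collected.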

Results filed as inconclusive are left out. Calls of active or inactive are those of the source. The calls were made as follows, unless noted: active = hit-call score of the fitted dose curve at least 0.9, where 1 is the maximum; inconclusive = response in the unintended direction; inactive = score below 0.9.

As to `Clc1ccc(C2(Cn3cncn3)CC(Br)CO2)c(Cl)c1` (stereo not given), the AC50 (usually the midpoint of the concentration-response curve, whichever way the signal moves) in assay [1] is 95.2 µM (active).
As for `O=C(O)C(Cl)(Cl)Cl`, the result in assay [1], in assay [2], in assay [3], in assay [4] and in assay [5] was inactive.
In the case of `CCC(C)(C)c1ccc(O)c(C(C)(C)CC)c1`, in assay [1], the AC50 is 0.847 µM (active). In addition, the compound was called inactive in assay [2] and in assay [5].
Regarding `COP(=O)(OC)O/C(=C\Cl)c1cc(Cl)c(Cl)cc1Cl`, the AC50 in assay [1] was 25 µM (active). Besides, in assay [6], the compound was classed as inactive.
Regarding `NNC(=S)NN`, the result in assay [1] and in assay [6] was inactive.
Regarding `O=C(Nc1ccc2[nH]ccc2c1)c1cc2cc(F)ccc2n1Cc1cccc(F)c1`, the half-maximal activity concentration (AC50) was 0.753 µM (active) in assay [1], 3.5 µM (active) in assay [3], 1.27 µM (active) in assay [4] and 1.28 µM (active) in assay [7]. Moreover, the compound was called inactive in assay [2], in assay [6] and in assay [5].
Consider `CC(C)c1cccc(C(C)C)c1O`, for which, in assay [1], the concentration at half-maximal activity (AC50) is 84.6 µM (active).
Regarding `OCc1ccco1`, the compound was called inactive in assay [1].
With `CC(=O)[O][Hg][c]1ccccc1`, in assay [2], the outcome was inactive. The concentration at half-maximal activity (AC50) in assay [3] is 0.476 µM (active); in assay [4], 0.287 µM (active); in assay [7], 0.311 µM (active); in assay [5], 0.111 µM (active).
As for `CCCCCCCCc1ccc(O)cc1`, in assay [1], the AC50 is 22.6 µM (active). The result in assay [2] and in assay [5] was inactive.
Take `CC12CC1(C)C(=O)N(c1cc(Cl)cc(Cl)c1)C2=O` (stereo not given): the compound was called inactive in assay [1], in assay [2], in assay [6] and in assay [5]. In addition, the concentration at half-maximal activity (AC50) was 61 µM (active) in assay [3], 50 µM (active) in assay [4] and 50 µM (active) in assay [7].
Regarding `CC(C)(c1ccc(OCC2CO2)cc1)c1ccc(OCC2CO2)cc1` (stereo not given), in assay [1], the concentration at half-maximal activity (AC50) was 83.7 µM (active). In assay [7], the result was inactive.
With `CCOP(=S)(OCC)SCSP(=S)(OCC)OCC`, the AC50 in assay [1] is 46.6 µM (active). For the same compound, the call in assay [2], in assay [6] and in assay [5] was inactive.
`CCOC(=O)Nc1cccc(OC(=O)Nc2ccccc2)c1`: the AC50 in assay [1] was 16.6 µM (active).
Take `Cc1ccc2ccccc2c1C`: the AC50 in assay [1] is 17.4 µM (active).
